From publication PMC5540273 (PLoS ONE, 2017)

How the values were obtained:
Details in all cases: concentration: 1 μM, replicates: in singlicate; n = 1
ALK = system: ALK
AMPK-alpha1 = system: T1, AMPK-alpha1
T1 construct: gene PRKAA1

AMPK-alpha2 = system: T2, AMPK-alpha2
T2 construct: gene PRKAA2

ANKK1 = system: ANKK1
ARK5 = system: T3, ARK5
T3 construct: gene NUAK1

ASK1 = system: T4, ASK1
T4 construct: gene MAP3K5

ASK2 = system: T5, ASK2
T5 construct: gene MAP3K6

AURKA = system: AURKA
AURKB = system: AURKB
AURKC = system: AURKC
AXL = system: AXL
BIKE = system: T6, BIKE
T6 construct: gene BMP2K

BLK = system: BLK
BMPR1A = system: BMPR1A
BMPR1B = system: BMPR1B
BMPR2 = system: BMPR2
BMX = system: BMX
BRAF = system: BRAF
BRK = system: T7, BRK
T7 construct: gene PTK6

BRSK1 = system: BRSK1
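Note: KINOMEscan kinase panel screen.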

Compound | %Inh (ALK) | %Inh (AMPK-alpha1) | %Inh (AMPK-alpha2) | %Inh (ANKK1) | %Inh (ARK5) | %Inh (ASK1) | %Inh (ASK2) | %Inh (AURKA) | %Inh (AURKB) | %Inh (AURKC) | %Inh (AXL) | %Inh (BIKE) | %Inh (BLK) | %Inh (BMPR1A) | %Inh (BMPR1B) | %Inh (BMPR2) | %Inh (BMX) | %Inh (BRAF) | %Inh (BRK) | %Inh (BRSK1)
COc1ccc(-c2cc3c(C)nc(N)nc3n([C@H]3CC[C@H](O)CC3)c2=O)cn1 | 0% | 0% | 0% | 0% | 4% | 6% | 0% | 0% | 0% | 0% | 0% | 0% | 0% | 40% | 0% | 0% | 0% | 0% | 0% | 0%
COc1cc(Nc2ccnc3ccc(C(F)(F)F)cc23)cc(OC)c1OC [GW577382] | 22% | 0% | 25% | 12% | 10% | 6% | 19% | 49% | 0% | 7% | 12% | 0% | 34% | 0% | 22% | 22% | 16% | 8% | 8% | 0%
O=C(Nc1n[nH]c2nc(-c3ccccc3)c(Cl)cc12)C1CC1 [SB-734909] | 15% | 0% | 10% | 19% | 1% | 0% | 21% | 28% | 33% | 25% | 0% | 21% | 0% | 9% | 27% | 0% | 1% | 62% | 0% | 70%
O=C(NCc1cccs1)c1cc(C(=O)c2c(Cl)cccc2Cl)c[nH]1 [GW823670] | 0% | 8% | 0% | 0% | 0% | 19% | 0% | 0% | 9% | 1% | 0% | 19% | 28% | 7% | 0% | 15% | 0% | 0% | 0% | 0%
COc1cc(Nc2nccc(N3CCC(NC(=O)C4COc5ccccc5O4)C3)n2)cc(OC)c1OC (stereo not shown) [GSK1379761] | 18% | 11% | 0% | 24% | 2% | 0% | 5% | 51% | 72% | 75% | 17% | 57% | 16% | 0% | 0% | 26% | 16% | 0% | 2% | 9%
CN1C(=O)C(Nc2ccccc2)=C(c2ccccc2)C1=O [SB-300079] | 7% | 0% | 1% | 15% | 0% | 0% | 0% | 0% | 21% | 0% | 0% | 0% | 23% | 12% | 0% | 14% | 0% | 9% | 0% | 0%
Cc1ccccc1COc1cc(-n2cnc3cc(Cl)ccc32)sc1C(N)=O [GW813349] | 23% | 0% | 3% | 26% | 0% | 18% | 0% | 26% | 2% | 31% | 2% | 20% | 18% | 0% | 12% | 26% | 1% | 6% | 0% | 0%
Nc1n[nH]c2ncc(-c3ccccc3)cc12 [SB-517081] | 38% | 0% | 0% | 28% | 2% | 0% | 0% | 21% | 64% | 27% | 0% | 17% | 13% | 2% | 0% | 34% | 0% | 0% | 24% | 0%
Fc1cccc(CSc2nnc(-c3ccc4c(c3)CCO4)o2)c1 | 79% | 13% | 17% | 35% | 11% | 11% | 22% | 9% | 20% | 0% | 0% | 0% | 0% | 1% | 5% | 0% | 0% | 7% | 2% | 0%
O=C(Nc1ccc2c(c1)OCO2)NC1CCN(c2ccnc(NCc3ccc(F)cc3)n2)CC1 [GSK1379859] | 9% | 0% | 0% | 0% | 6% | 0% | 0% | 11% | 0% | 24% | 2% | 7% | 43% | 0% | 0% | 0% | 3% | 0% | 4% | 0%
CCc1ccc(-c2ccc3c(c2)-c2nn(C)cc2S(=O)(=O)N3C)cc1 | 10% | 0% | 9% | 0% | 13% | 0% | 0% | 0% | 6% | 0% | 8% | 0% | 0% | 0% | 0% | 0% | 0% | 32% | 0% | 0%
CCCC(=O)Nc1n[nH]c2ncc(-c3cccc4ccccc34)cc12 [SB-642057] | 29% | 37% | 19% | 7% | 6% | 9% | 9% | 6% | 24% | 16% | 18% | 28% | 0% | 12% | 5% | 0% | 0% | 0% | 0% | 0%
Cc1nn2c(=O)cc(N3CCOCC3)nc2n1Cc1cccc(Cl)c1Cl [GSK2342769] | 29% | 0% | 2% | 0% | 20% | 5% | 7% | 0% | 3% | 0% | 4% | 2% | 18% | 0% | 0% | 4% | 12% | 7% | 1% | 0%
OCCCNc1nccc(-c2c(-c3cccc(C(F)(F)F)c3)nn3cc(C(F)(F)F)ccc23)n1 [GW630813] | 0% | 0% | 0% | 5% | 0% | 0% | 0% | 17% | 0% | 7% | 0% | 0% | 33% | 0% | 0% | 0% | 13% | 0% | 0% | 0%
CCC(=O)c1c(-c2ccccc2)c2cc(Cl)ccc2c(=O)n1Cc1cc(S(C)(=O)=O)n(CC(F)F)n1 | 0% | 0% | 8% | 0% | 5% | 0% | 0% | 0% | 11% | 0% | 0% | 0% | 0% | 0% | 6% | 1% | 0% | 13% | 0% | 0%
COc1ccc(-c2cc3c(C)nc(N)nc3n([C@H]3CC[C@H](OCCO)CC3)c2=O)cn1 | 0% | 5% | 2% | 0% | 0% | 11% | 0% | 0% | 0% | 7% | 0% | 22% | 2% | 5% | 1% | 0% | 0% | 0% | 0% | 28%

Compound | %Inh (ALK) | %Inh (AMPK-alpha1) | %Inh (AMPK-alpha2) | %Inh (ANKK1) | %Inh (ARK5) | %Inh (ASK1) | %Inh (ASK2) | %Inh (AURKA) | %Inh (AURKB) | %Inh (AURKC) | %Inh (AXL) | %Inh (BIKE) | %Inh (BLK) | %Inh (BMPR1A) | %Inh (BMPR1B) | %Inh (BMPR2) | %Inh (BMX) | %Inh (BRAF) | %Inh (BRK) | %Inh (BRSK1)
C[C@@H]1CC[C@H](C(=O)NC2CCCCC2)CN1c1cc(-c2ccc3c(N)n[nH]c3c2)nc(N)n1 [GSK2291363] | 29% | 7% | 14% | 20% | 6% | 9% | 7% |  | 24% | 69% | 4% | 78% | 52% | 0% | 0% | 0% | 21% | 5% | 27% | 0%
COc1cccc(C2=C(N(C)c3ccccc3)C(=O)NC2=O)c1 [SB-334865] | 24% | 6% | 13% | 0% | 1% | 18% | 0% | 11% | 32% | 0% | 0% | 0% | 0% | 0% | 0% | 0% | 0% | 0% | 15% | 0%
COc1cccc(-n2cnc3c(N)ncnc32)c1 [SKF-97416] | 56% | 2% | 15% | 14% | 0% | 4% | 35% | 0% | 31% | 5% | 0% | 0% | 0% | 17% | 24% | 57% | 0% | 18% | 0% | 16%
CN(C)c1cc(-c2ccc3c(N)n[nH]c3c2)nc(N)n1 [GSK2219329] | 0% | 0% | 11% | 10% | 0% | 0% | 0% | 0% | 10% | 9% | 0% | 32% | 2% | 0% | 0% | 0% | 13% | 0% | 0% | 0%
O=c1cc(N2CCOCC2)nc2n(Cc3ccc(F)c(Cl)c3)ccn12 [GSK2297099] | 20% | 0% | 19% | 13% | 14% | 2% | 0% | 0% | 0% | 0% | 0% | 0% | 13% | 0% | 0% | 0% | 5% | 8% | 0% | 0%
O=C1NC(=O)C(c2ccccc2)=C1Nc1cccc(O)c1 [SB-390534] | 0% | 0% | 0% | 0% | 0% | 0% | 4% | 12% | 35% | 0% | 27% | 4% | 6% | 2% | 0% | 10% | 15% | 0% | 0% | 2%
O=C(NCCNc1ccnc(Nc2ccc(F)cc2)n1)Nc1ccc2c(c1)OCO2 [GSK1379882] | 24% | 0% | 2% | 18% | 11% | 14% | 0% | 28% | 0% | 36% | 0% | 17% | 7% | 0% | 10% | 0% | 7% | 0% | 0% | 11%
Nc1n[nH]c2nnc(-c3ccccc3)c(-c3ccccc3)c12 [GW554060] | 35% | 0% | 14% | 0% | 9% | 0% | 4% | 0% | 35% | 13% | 0% | 22% | 35% | 0% | 41% | 0% | 22% | 2% | 8% | 10%
Cc1nc(N(C)[C@H]2CN(C(=O)CC#N)CC[C@H]2C)c2cc[nH]c2n1 | 0% | 0% | 0% | 0% | 0% | 0% | 0% | 0% | 0% | 0% | 9% | 0% | 18% | 0% | 10% | 8% | 0% | 0% | 0% | 0%
CN1C(=O)C(Nc2cc(Cl)c(O)c(Cl)c2)=C(c2ccc(Cl)cc2)C1=O [SB-404321] | 48% | 0% | 0% | 0% | 0% | 0% | 0% | 0% | 14% | 0% | 27% | 0% | 0% | 0% | 0% | 1% | 13% | 0% | 0% | 0%
Nc1ncnc2c1ncn2-c1cccc(F)c1 [SKF-97560] | 43% | 0% | 0% | 17% | 2% | 18% | 35% | 0% | 6% | 0% | 13% | 0% | 0% | 0% | 29% | 26% | 24% | 24% | 0% | 0%
CCc1nc(-c2cccc(C)c2)c(-c2ccncc2)s1 | 0% | 0% | 0% | 0% | 17% | 0% | 0% | 0% | 13% | 0% | 0% | 3% | 0% | 0% | 0% | 0% | 0% | 50% | 7% | 0%
COc1cc2ncn(-c3cc(OCc4ccncc4Br)c(C(N)=O)s3)c2cc1OC [GW854278] | 0% | 7% | 0% | 5% | 0% | 6% | 6% | 0% | 20% | 20% | 30% | 39% | 11% | 8% | 6% | 13% | 10% | 2% | 6% | 25%
Nc1ncnc2c1ncn2-c1cccc2ccccc12 [SKF-97184] | 0% | 0% | 21% | 0% | 0% | 0% | 0% | 0% | 28% | 0% | 0% | 0% | 6% | 0% | 0% | 35% | 0% | 0% | 0% | 0%
COC(=O)c1c(-c2ccccc2)c2cc(Br)ccc2c(=O)n1Cc1ccc(NC(=O)CCC(=O)O)cc1 | 52% | 21% | 22% | 0% | 0% | 2% | 0% | 0% | 9% | 0% | 0% | 0% | 4% | 0% | 6% | 7% | 2% | 42% | 0% | 0%
